High-throughput results: PubChem BioAssay, National Center for Advancing Translational Sciences (NCATS)
Compounds with a hit are over-represented: about 5.8% of the library has one in this group of screens.
TRPV1 ag: human TRPV1 agonism; Q8NER1; activation, % at 8.33 µM; TRPV1-expressing cells, Fluo-8 calcium influx, agonist mode; 0.19% of 320,000 active; in the data active = activation above about 80%; inconclusive = between about 30% and that limit; note: 0% is about no effect
Target sequence (Q8NER1 whole entry, looked up): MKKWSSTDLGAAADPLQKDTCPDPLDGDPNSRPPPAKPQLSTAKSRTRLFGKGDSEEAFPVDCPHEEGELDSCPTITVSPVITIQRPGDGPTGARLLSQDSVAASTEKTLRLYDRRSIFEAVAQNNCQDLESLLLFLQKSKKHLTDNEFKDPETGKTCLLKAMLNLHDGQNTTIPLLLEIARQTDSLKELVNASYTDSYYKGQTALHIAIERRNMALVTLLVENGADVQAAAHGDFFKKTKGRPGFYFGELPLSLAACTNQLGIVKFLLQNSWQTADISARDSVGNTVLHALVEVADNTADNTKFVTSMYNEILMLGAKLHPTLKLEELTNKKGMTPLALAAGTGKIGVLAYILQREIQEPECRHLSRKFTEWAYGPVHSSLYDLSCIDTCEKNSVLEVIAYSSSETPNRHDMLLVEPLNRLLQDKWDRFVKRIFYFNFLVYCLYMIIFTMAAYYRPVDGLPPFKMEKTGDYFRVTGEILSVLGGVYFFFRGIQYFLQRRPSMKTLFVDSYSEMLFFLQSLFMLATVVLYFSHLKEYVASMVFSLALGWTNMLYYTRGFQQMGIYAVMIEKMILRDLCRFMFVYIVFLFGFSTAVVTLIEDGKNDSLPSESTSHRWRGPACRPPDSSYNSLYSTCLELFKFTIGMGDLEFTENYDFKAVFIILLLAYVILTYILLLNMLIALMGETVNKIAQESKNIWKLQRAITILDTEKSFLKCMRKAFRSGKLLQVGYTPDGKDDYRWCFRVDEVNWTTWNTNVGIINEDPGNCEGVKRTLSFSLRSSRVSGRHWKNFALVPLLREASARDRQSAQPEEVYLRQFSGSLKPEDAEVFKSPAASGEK
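Fluo-8 calcium influx in TRPV1-expressing cells, kinetic read (ex 480/em 520 nm). Compound added and read 3 min for agonist activity, followed by capsaicin at EC20 final and 2 min further read for enhancement.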
RORg inh: inhibitors of mouse ROR gamma transcriptional activity; 5.4% of 310,000 active; Potency, µM (series often up to 53.6 µM), without a hit: at the highest dose activity change, negative = inhibition, most hits filed as inhibitors; P51450; Drosophila S2 Gal4-RORgamma UAS-luciferase reporter, 20 h; note: potency is the fitted concentration of half-maximal effect; % is set by controls: 0 for no effect and ±100 for the full control effect; nearly all actives have a fitted effect of over 60% in size
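Schneider cells (Drosophila), stable Gal4 DBD–ROR gamma + UAS-luc; 1 hr cmpd preincubation; Cu2+ induction 700 uM final; 20 hr ambient; luminescence.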
VP16 counter: Gal4-VP16 reporter inhibition counter-screen; Drosophila S2 Gal4-VP16 UAS-luciferase, luminescence, 20 h; Potency, µM (top dose mostly 53.6 µM), for inactives: top-dose activity, negative = inhibition, most hits filed as inhibitors; 3.5% of 310,000 active;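 note: Gal4-VP16 expression switched on by copper sulfate through the metallothionein promoter; potency is the fitted concentration of half-maximal effect; % is set by controls: 0 for no effect and ±100 for the full control effect; nearly all actives have a fitted effect of over 50% in size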
TRPV1 potentiator: potentiators of human vanilloid receptor 1 (TRPV1); TRPV1-expressing cells, Fluo-8 calcium influx, capsaicin EC20 potentiation; AID 540277; Q8NER1; potentiation, % at 8.33 µM; 0.02% of 320,000 active; in the data active = potentiation above about 80%; inconclusive = between about 30% and that limit; note: 0% is about no effect
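Fluo-8 calcium influx in TRPV1-expressing cells, kinetic read (ex 480/em 520 nm). Compound added and read 3 min for agonist activity, followed by capsaicin at EC20 final and 2 min further read for enhancement.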
uPA surface inh: blocks generation of uPA at the cell surface; cell surface uPA generation assay, qHTS; Potency, µM (highest dose often 38.3 µM), for the others: at the highest dose activity change, negative = inhibition, most hits filed as inhibitors; 0.31% of 330,000 active; active = well fitted inhibition curve with a large enough effect; inconclusive = small, poorly fitted or top-dose-only effect; inactive = no such curve, though single readings can be large or run the other way; tested in mouse RAW 264.7 cells; note: potency is the fitted concentration of half-maximal effect; % is set by controls: 0 for no effect and ±100 for the full control effect; nearly all actives have a fitted effect of over 55% in size
Numbers without * were called inactive; ? = inconclusive; . = not tested or not shown; [ ] = dose if it differs, or a comment. Unless noted, calls come from the whole dose curve; as a rule, active = well fitted curve in the direction sought with a large enough effect; inconclusive = small, poorly fitted or top-dose-only effect, or another doubt; inactive = no such curve, though single readings can be large; an effect the other way counts as inactive or inconclusive.

SMILES | TRPV1 ag | RORg inh | VP16 counter | TRPV1 potentiator | uPA surface inh
CCOc1ccc2nc(NC(=O)CSC3=NCCS3)sc2c1 | 1 | 14µM* | -18% | -9 | -12%
Cc1ccccc1-n1c(-c2ccco2)n[nH]c1=S | 1 | 11µM* | ? | 4 | 1%
COc1cccc(-c2nnc(NC(=O)c3cccc(F)c3)o2)c1 | -3 | 0.32µM* | 0.79µM* | 10 | ?
Clc1ccc(CSc2nnc(Cn3cnc4ccccc43)o2)cc1 | 1 | 6% | 16µM* | 5 | -4%
OCCN1c2ccccc2CCc2ccccc21 | . | . | . | . | 20%
COc1ccccc1-n1c(-c2ccccc2)n[nH]c1=S | 5 | 7.1µM* | ? | -6 | -12%
O=C(CC1C(=O)NCCN1Cc1cccc(C(F)(F)F)c1)NCCc1cnccn1 (stereo unspecified) | 0 | -4% | 3% | 6 | 4%
CC(C)CC(=O)NC(=S)Nc1ccccc1F | -2 | 10µM* | ? | 2 | 0%
CN1CCN(C(=S)NC(CC(=O)c2ccccc2)c2ccccc2)CC1 (stereo unspecified) | . | -16% | 6% | . | -1%
C/C(=N\NC(=O)c1ccncc1)c1ccc(N2CCOCC2)cc1 | -2 | . | . | -1 | -5%
COc1ccc(OCC(=O)Nc2ccc(C)cc2)cc1 | 23 | -1% | 8% | -8 | -1%
COC(=O)c1ccc2nc(NC(=O)C(C)(C)C)sc2c1 | 6 | 2µM* | 7.1µM* | 15 | -10%
Cc1nc2ccccn2c1C(=O)/C=C/c1cccc([N+](=O)[O-])c1 | 7 | 8% | 18%[10 µM] | -18 | ?
C/C(=N\NC(=O)c1n[nH]c2c1CCC2)c1cccs1 | 0 | 2.5µM* | 3.5µM* | -6 | 1%
CC(C)(C)C(=O)Cn1c(=N)n(Cc2ccccc2Cl)c2ccccc21 | 18 | 4.5µM* | ? | -2 | 7%
O=C(N/N=C/c1ccc(Sc2ccccn2)o1)c1cccc([N+](=O)[O-])c1 | 0 | 4µM* | 11µM* | -1 | -1%
O=Cc1ccc(O)cc1O | 1 | -29% | -10% | 4 | 3%
Cc1cc(C)nc(-n2nc(C)cc2NC(=O)CN2CCc3ccccc3C2)n1 | ? | 0.79µM* | 2.8µM* | -13 | -5%
Cc1ccc(S(=O)(=O)Nc2ccccc2C(=O)Nc2nc(-c3ccc(F)cc3)cs2)cc1 | 2 | 16% | -8% | -13 | 13µM*
CCOC(=O)c1csc(Nc2nc3ccc(F)cc3s2)n1 | 22 | 7.9µM* | ? | -16 | -6%
CC(=O)c1ccc(N2CCN(C(=O)c3ccc(Cn4c(=S)[nH]c5ccc(N6CCOCC6)cc5c4=O)cc3)CC2)cc1 | 2 | -8% | 25% | 6 | -1%
C/C(=N\NC(=O)C1CCCC1)c1ccc(Cl)c(Cl)c1 | 23 | 9% | -3% | -2 | -1%
CCCN(C(=O)c1ccc(N(C)S(=O)(=O)c2ccc(C)cc2)cc1)C1CCS(=O)(=O)C1 (stereo unspecified) | 1 | . | . | 27 | -1%
O=C(N/N=C/c1cc(Br)ccc1O)C(c1ccncc1)N1CCOCC1 (stereo unspecified) | -3 | 5µM* | 16µM* | 11 | -8%
CCc1c(O)c(/C(C)=N\O)c(=O)n(-c2ccccc2)c1-c1ccccc1 | 0 | ? | 35µM* | -2 | -1%
SMILES | TRPV1 ag | RORg inh | VP16 counter | TRPV1 potentiator | uPA surface inh
N=C1SCC(=O)N1c1ncc(Cc2cccc(Cl)c2)s1 | 2 | 0.35µM* | 0.89µM* | 12 | 6%
COc1ccc2cc(-c3cc(C(=O)OCC(=O)NC4CCS(=O)(=O)C4)c4ccccc4n3)ccc2c1 (stereo unspecified) | 23 | 2.8µM* | 1.8µM* | -18 | -19%
Cn1nc(Oc2nc(N3CCOCC3)nc(N3CCOCC3)n2)ccc1=O | -8 | -19% | -3% | 5 | .
Cc1cccc(NC(=S)NC2CCCC2)n1 | 4 | 0.35µM* | 2.8µM* | 8 | -28%
CCOC(=O)c1ccc(NC(=S)NCc2ccc(F)cc2)cc1 | . | . | . | . | 12%
CCC(=O)N1CCN(c2nc(CC)nc3sc4c(c23)CCCC4)CC1 | ? | 13% | 1% | -21 | -9%
CCOc1ccc2nc(N3C(=O)/C(=C/c4ccccc4)NC3=S)sc2c1 | 4 | 1.3µM* | 1.1µM* | 8 | -5%
CCc1nnc(NC(=O)c2ccc3ccccc3n2)s1 | -12 | 3% | -2% | 17 | ?
COc1ccc(CN=C(Nc2ccccc2)SC2CC(=O)NC2=O)cc1 (stereo unspecified) | 1 | 13µM* | -9% | 7 | 2%
Cc1ccc(C)c(S(=O)(=O)N2CCN(C(=O)CCNC(=O)c3ccc(Br)cc3)CC2)c1 | -4 | . | . | -3 | -5%
Cc1cc2c(nc1C)CCCN2C[C@H](C)O/N=C\[C@@H](C)[C@H](OCc1ccccc1)C(C)C | . | -5%[10 µM] | 2%[10 µM] | . | .
N=c1ccn2c(n1)OC1C(O)[C@@H](CO)O[C@H]12 (stereo partly specified) | 3 | . | . | 19 | .
CCC1C(=O)CC2CCN3C(=O)CCC1C23 (stereo unspecified) | . | -9% | 3% | . | .
CCOC(=O)CN1C(=O)C(Sc2n[nH]c(-c3ccc(O)cc3)n2)CCc2ccccc21 (stereo unspecified) | -1 | 38% | 0% | 10 | 7%
CS(=O)(=O)Nc1cccc(C(=O)OCCCOc2ccc(F)cc2)c1 | 4 | 1% | 4% | 11 | 1%
COc1ccc(CC(=O)n2c(CC#N)nc3ccccc32)cc1OC | 3 | 11µM* | ? | 8 | 3%
CN1CCN(c2ccc(NC(=S)NC(=O)/C=C/c3ccco3)cc2)CC1 | -5 | 11µM* | 11µM* | -4 | -6%
Cc1ccsc1/C=N/NC(=S)NCCc1ccccc1 | -1 | 1µM* | 6.3µM* | ? | -9%
CN(C)c1ccc(/C=N/NC(=O)c2cc(=O)[nH]c3ccccc23)cc1 | -2 | 0% | 1% | 20 | 0%
COCCNC(=S)NNC(=O)CSCc1ccc(Cl)cc1Cl | -1 | 10µM* | -28% | -33 | 0%
Cc1ccc(S(=O)(=O)N2CC(O)CC2C(=O)OCC(=O)c2ccccc2Cl)cc1C (stereo unspecified) | -2 | 27%[10 µM] | -6% | 11 | -2%
O=C1C[C@@H](O)[C@@H](O)[C@@H]2[C@H]3C(=O)N(c4ccc(F)cc4F)C(=O)[C@@H]3CC[C@@H]12 | . | 11%[10 µM] | 4%[10 µM] | . | .
CCN(CC)CCCn1c(=S)[nH]c2cc(Cl)ccc2c1=O | 3 | 10µM* | -22% | -31 | .
CC/C(CC(=O)C(F)(F)F)=N\NC(=O)/C(C#N)=C/N(C)C | 0 | 7.1µM* | ? | 8 | -9%
CC(=O)Nc1ccc(S(=O)(=O)Nc2ccc(Cc3ccncc3)cc2)cc1 | -1 | ? | 10µM* | 27 | -2%
NCCC[C@@H](CC(=O)N[C@@H]1CCNC[C@H]1C(=O)N[C@H](CC(=O)N[C@@H](CCC(=O)O)CC(=O)O)Cc1ccccc1)NC(=O)C[C@H](CO)NC(=O)[C@@H]1CCCC[C@H]1N | . | 10% | 0% | . | .
CCCC(=O)NC(=S)Nc1nc(-c2ccc(OC)cc2)cs1 | 3 | 8.9µM* | -16% | 8 | 3%
CCCCCCCNC1=CC(=O)CC(c2ccccc2)C1 (stereo unspecified) | 22 | ? | ? | -9 | 8.9µM*
O=c1oc2cc(Cl)ccc2n1CSc1nc2ccccc2s1 | 12 | -6% | 23% | -3 | -11%
COc1cc([N+](=O)[O-])ccc1N1C(=O)CC(Sc2nccc(C)n2)C1=O (stereo unspecified) | 0 | ? | ? | 6 | 2%
